HCMV NEC inh: disrupts HCMV UL50-UL53 complex binding | HTRF UL50-UL53 interaction, normalized percent inhibition | inhibition, % (concentration not given with the values) | actives 0.15% (n = 190,000); in the data active means inhibition above about 27%, passing the limit was not always enough
Sa helicase inh: S. aureus DNA helicase inhibition; purified S. aureus helicase, fluorescence unwinding assay; inhibition, % (no concentration beside the values); actives 0.05% (n = 120,000); in the data active means inhibition above about 25%, passing the limit was not always enough
Sa growth inh: blocks Staphylococcus aureus growth. S. aureus RN4220 growth, OD600, 20 h, 42 °C; stronger effect = lower value. actives 0.53% (n = 170,000). relative growth, % (no concentration beside the values). AID 720641;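 active means relative growth at most 50% at the other temperature and 20+ points below 30 °C, or under 10% at both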
Large screens that a line does not name were inactive. This excerpt belongs to a sample that is enriched for hits.

O=C(/C=C/C(=O)c1ccc2ccccc2c1)c1ccccc1	Sa growth inh -0.4
CS(=O)c1sc(Br)c2c1C(=O)CC(C)(C)C2 (stereo unspecified)	none (no result: Sa helicase inh)
CNC(=S)Nc1cccc(C(F)(F)F)c1	none
Cc1ccc(-c2ccnc(-c3ccc(O)cc3)n2)cc1	none (no result: Sa helicase inh, Sa growth inh)
O=C(O)c1ccccc1NS(=O)(=O)c1ccccc1	none
Cn1cc(C(=O)N2CCCC2)c2[nH]c(=O)n(-c3ccccc3)c(=O)c21	none (no result: Sa helicase inh, Sa growth inh)
N#C/C(=C/c1ccc(Br)o1)c1ccc(C(=O)O)cc1	none
CCn1c(/N=C/c2ccccc2Cl)nc2ccccc21	HCMV NEC inh 72.1
CCOC(=O)N1C/C(=C/c2ccsc2)C(=O)/C(=C\c2ccsc2)C1	none
CCOc1ccc(S(=O)(=O)N2CCN(c3cc(=O)n4nc(-c5ccccc5)sc4n3)CC2)cc1	HCMV NEC inh 45 (no result: Sa helicase inh, Sa growth inh)
CC1(C)C=C(O)C(C2(O)C(=O)c3ccccc3C2=O)C(=O)C1 (stereo unspecified)	none
COC(=S)Nc1cccc(C(F)(F)F)c1	none (no result: Sa helicase inh)
CCc1ccc(NC(=O)NCc2nc(-c3ccccc3C)oc2C)cc1	none (no result: Sa helicase inh, Sa growth inh)
C(=Nc1ccc(Nc2ccccc2)cc1)c1ccco1	none
CC(C)Cc1ccc(S(=O)(=O)N2CCCc3ccccc32)cc1	none (no result: HCMV NEC inh)
O=C1c2ccccc2C(=O)c2c1cccc2-c1cccc2c1C(=O)c1ccccc1C2=O	none (no result: Sa helicase inh, Sa growth inh)
CC(N)c1ccco1 (stereo unspecified)	none
COCOC(=O)c1c(-c2ccccc2Cl)noc1C	none
COCC(C)NC(=O)c1cnc2scc(C)n2c1=O (stereo unspecified)	none (no result: Sa helicase inh, Sa growth inh)
CC(C)CN(CC(C)C)Cn1nc(-c2ccc3c(c2)OCO3)oc1=S	none
O=C(O)/C=C/C(=O)c1ccccc1	none
Cc1ccc(-c2cc(N3CCC(C(=O)NCc4ccc5c(c4)OCO5)CC3)ncn2)cc1	none (no result: Sa helicase inh, Sa growth inh)
O=C(CN1CCN(C/C=C/c2ccccc2)CC1)Nc1cccc(Cl)c1	none
O=c1c2c(-c3cccs3)csc2[nH]c(=S)n1-c1ccccc1	none
Cc1c(C(=O)NCc2ccccc2)oc2c1-c1[nH]ncc1CC2	none (no result: Sa helicase inh)
CCCC1CCC(c2ccc(C(N)=O)cc2)CC1 (stereo unspecified)	none (no result: HCMV NEC inh)
Clc1ccccc1C(c1ccccc1)(c1ccccc1)n1ccnc1	Sa growth inh 0.2 (no result: Sa helicase inh)
CCCN1CCN(CCCNC(=O)c2cc3c(-c4ccc(OC)c(OC)c4)nn(C)c3s2)CC1	Sa helicase inh 50
N#C/C(=C/c1ccco1)c1ccc(Br)cc1	Sa growth inh 22
CC(C)C(=O)/C(C#N)=N/Nc1ccc(F)cc1	Sa growth inh 8.0
Cc1ccc(-n2nnnc2S(C)(=O)=O)c(C)c1	none
CCSc1nc2ccccc2s1	none
CC1=NN(c2nc3ccccc3s2)C(=O)C1	none (no result: Sa helicase inh)
CCOC(=O)c1c2c(n3ccccc13)C(=O)c1ccccc1C2=O	Sa growth inh 9.7 (no result: HCMV NEC inh)
FC(F)(F)c1cccc(N=Cc2ccccc2)c1	none
CCCCNC(=S)Nc1ccc(OC)cc1	none
Cc1ccc(OCC(=O)Nc2cccc3ccc(C)nc23)c(C)c1	none (no result: Sa helicase inh)
Cc1ccc(-c2ccc(CCC(=O)O)o2)cc1	Sa growth inh -1.4 (no result: HCMV NEC inh)
O=C(NCCc1c[nH]c2ccc(Cl)cc12)c1cccc(NC(=O)c2nnc(C3CC3)s2)c1	none (no result: Sa helicase inh, Sa growth inh)
CC(C)(C)c1cc(C(=O)OCCN2CCCCC2)cc(C(C)(C)C)c1	Sa growth inh 21.9 (no result: HCMV NEC inh)
Cc1nc(N2CCOCC2)ncc1C(=O)NC1CCCC1	none (no result: Sa helicase inh, Sa growth inh)
O=S(=O)(c1cc(Cl)ccc1Cl)N1CCCCC1	none (no result: Sa helicase inh)
CC(C)(C)NC(=S)Nc1cccc(C(F)(F)F)c1	Sa growth inh 0.1
N#C/C(=C\c1ccco1)c1ccc(Cl)cc1	Sa growth inh 49 (no result: Sa helicase inh)
CC1=CC(=O)C=C(C)C1=NS(=O)(=O)c1ccccc1	Sa growth inh -0.4 (no result: HCMV NEC inh)
Cc1cc(C)cc(NC(=O)c2oc3c(c2C)-c2[nH]ncc2CC3)c1	none (no result: HCMV NEC inh)
O=C(O)c1cn(C2CC2)c2cc(N3CCN(C(=S)S)CC3)c(F)cc2c1=O	Sa growth inh -0.9
Cc1c(C(=O)O)oc2c1-c1[nH]ncc1CC2	HCMV NEC inh 61
CC1=C(C(=O)N2CCN(c3ccc(F)cc3)CC2)C2(CCCCC2)OC1=O	none (no result: Sa helicase inh, Sa growth inh)
CCCCCOc1ccc(O)cc1	none
CCCCCSc1nnc(-c2ccc(Cl)cc2Cl)o1	none
CC(=O)Nc1ccc(S(=O)(=O)NCCCn2c(-c3ccc(C)cc3)nc3cccnc32)cc1	none (no result: Sa helicase inh, Sa growth inh)
CC1=NN(c2nc3ccccc3s2)C(=O)C1CCC(C)C (stereo unspecified)	Sa growth inh 1.9
Cc1ccc(-c2nc(I)ccc2O)cc1	Sa growth inh 9.1

Screening data from PubChem BioAssay.
